Molecules are shown by their SMILES. Values joined by “and” are separate entries in the source; they are usually repeats but may differ in a detail not shown here. Identical values can stand only once. Screen size: about 330,000 compounds; about 560 (0.17%) were called active. About 1% were inconclusive and are not listed. The entries come from a sample that favours actives as a whole. Values without a mark were called inactive. Calls come from the whole dose curve; as a rule, active = well fitted inhibition curve with a large enough effect; inconclusive = small, poorly fitted or top-dose-only effect, or effect the other way; inactive = flat fitted curve, though single readings scatter.
Potency is the fitted concentration of half-maximal effect.

Sequence of ATP-dependent 6-phosphofructokinase (Trypanosoma brucei brucei) (O15648 whole entry, looked up): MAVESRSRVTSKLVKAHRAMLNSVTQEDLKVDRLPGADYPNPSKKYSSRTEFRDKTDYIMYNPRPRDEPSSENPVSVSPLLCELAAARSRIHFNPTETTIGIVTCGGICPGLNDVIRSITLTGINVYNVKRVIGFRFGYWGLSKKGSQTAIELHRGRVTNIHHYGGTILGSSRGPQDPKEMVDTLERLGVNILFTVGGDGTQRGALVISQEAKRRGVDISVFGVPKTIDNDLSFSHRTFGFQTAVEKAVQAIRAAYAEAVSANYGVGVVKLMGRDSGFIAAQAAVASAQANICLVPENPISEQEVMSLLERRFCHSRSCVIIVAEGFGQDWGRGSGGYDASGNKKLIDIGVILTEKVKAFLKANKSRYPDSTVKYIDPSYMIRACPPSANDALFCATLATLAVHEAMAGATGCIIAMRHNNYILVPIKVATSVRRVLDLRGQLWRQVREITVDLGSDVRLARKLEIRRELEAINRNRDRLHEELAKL

The assay has as its target ATP-dependent 6-phosphofructokinase (Trypanosoma brucei brucei) (UniProt O15648). Kind of assay: qHTS Assay to Find Inhibitors of T. brucei phosphofructokinase.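 For activity, negative = inhibition: 0% = uninhibited 1x PFK enzyme wells and -100% = no-enzyme wells.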 Note: nearly all actives have a fitted effect of over 60% in size. The conditions noted are these: T. brucei PFK, ADP-Glo luminescence; series mostly up to 57.5 µM; activity, negative = inhibition: at the top concentration. In short, it runs like this:
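PFK 1.25 nM, F6P 0.5 mM, ATP 0.1 mM, 0.1 M TEA pH 8.0, 5 mM MgCl2, 0.01% Tween20, 0.1% BSA; 45 min RT. ADP-Glo readout. qHTS titration up to 57 uM; curves fitted, compounds curve-classed.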
As for `COc1ccc(CCNC(=O)c2cnc(Cl)c(Cl)c2)cc1`, the “activity, negative = inhibition” value is -9.9%. For `COc1ccccc1N(CC(=O)Nc1ccc(C)cc1Cl)S(=O)(=O)c1cccs1`, the “activity, negative = inhibition” value was 0%. Regarding `Nc1nc(Nc2ccccc2F)nc(NC2CCCCC2)c1[N+](=O)[O-]`, the “activity, negative = inhibition” value was -7.16%.

As to `NC(=O)Nc1ccccc1C(=O)NCCc1ccccc1`, the “activity, negative = inhibition” value is -28.3%. As for `COC(=O)c1ccc(COc2ccc(/C=C/C(=O)c3ccc(OC)c(CSCC(=O)O)c3)cc2OC)cc1`, the Potency was 4.78 µM (active). Consider `O=C(CNC(=O)C1COc2ccccc2O1)N/N=C/c1cc(Br)c(O)c(Br)c1` (stereo not drawn), for which the “activity, negative = inhibition” value was -4.63%. On the same count and under the same terms, the value for `CCOc1ccc(NC(=O)c2ccc(CSc3nnnn3C)cc2)cc1` was -15.6%; that for `Cc1ccc(OCC(=O)N2CCN(C(=O)c3cccnc3)CC2)cc1` was -0.802%.

With `O=[N+]([O-])c1ccc(N2CCN(c3ccc(O)cc3)CC2)c(Cl)c1`, the “activity, negative = inhibition” value is 2.76%. As for `CCCCC(CC(C)O)c1n[nH]c(=S)n1-c1ccccc1` (stereo not drawn), the “activity, negative = inhibition” value was 1.94%. On to `Cc1nc2ccccc2c(=O)n1NC(=O)c1ccccc1`, for which the “activity, negative = inhibition” value was 2.74%.

As for `Cc1ccc2c(C)c(C(=O)N(C)CCC3CCCCO3)oc2c1C` (stereo not drawn), the “activity, negative = inhibition” value is -4.76%. For the compound `CC(CN1CCC(n2nccc2NC(=O)C2CCCC2)CC1)c1ccccc1` (stereo not drawn), the “activity, negative = inhibition” value was -20.9%. Regarding `Cc1nn(Cc2ccc(Cl)c(Cl)c2)c(C)c1NC(=O)c1cc(C2CC2)on1`, the Potency is 9.53 µM (active).

`CCOc1ccc(/C=C/C(=O)N(CC)CC(=O)NCc2cccs2)cc1OC`: the “activity, negative = inhibition” value was 0.107%.

Turning to `Cc1ccc(/C=C2/SC(=S)N(CCC(=O)NCCCN3CCOCC3)C2=O)cc1`, the “activity, negative = inhibition” value was 2.57%. Still for that read-out and setting: then `CC(C)[C@H](NC(=O)N1CCn2c1nc1ccccc12)C(=O)NCCc1ccccc1`, with 10.6%; and `Cc1ccc(N2C(=O)C(CC(=O)Nc3cccc(F)c3)N(CCc3ccncc3)C2=O)cc1` (stereo not drawn), with -1.36%. Take `Cc1ccn2c(=O)c(NC(=O)c3cccc4ccccc34)c(C)nc2c1`: the “activity, negative = inhibition” value was -3.25%. For the compound `C=CCn1cc(-c2cccc(C(F)(F)F)c2)cc(C#N)c1=O`, the “activity, negative = inhibition” value is -1.02%.

As for `O=C(CC1C(=O)NCCN1CC(c1ccccc1)c1ccccc1)NCC1CCOCC1` (stereo not drawn), the “activity, negative = inhibition” value is -13.1%. Same read-out and setting: the value for `CS(=O)(=O)N(CC(=O)N1CCOCC1)c1cccc(Cl)c1Cl` was -5.81%. `COc1cc(S(=O)(=O)N2CCOCC2)ccc1NC(=O)COc1ccc(N(C)S(=O)(=O)c2ccc(C)cc2)cc1`: the “activity, negative = inhibition” value was 4.44%. As to `CCCCN1C(=O)C(C)=C(C)C1OCCc1ccc(OC)c(OC)c1` (stereo not drawn), the “activity, negative = inhibition” value was -0.0022%. As for `CCCNC(=O)NC(=O)COC(=O)CC(NC(N)=O)c1ccc(Cl)cc1` (stereo not drawn), the “activity, negative = inhibition” value was -0.0234%.

As for `NC(=O)c1ncc(C(F)(F)F)cc1Oc1ccc(F)cc1`, the “activity, negative = inhibition” value was 2.27%. Consider `O=C(NCC(=O)N1CCCC(C(F)(F)F)C1)c1ccccc1F` (stereo not drawn), for which the “activity, negative = inhibition” value was -6.74%. For the compound `O=C(COC(=O)c1cc(=O)[nH]c2ccccc12)NCc1cccc(Cl)c1`, the “activity, negative = inhibition” value was -11.9%.

For the compound `Cc1cc(C)cc(C(=O)N2CCN=C2SCc2ccc([N+](=O)[O-])cc2)c1`, the “activity, negative = inhibition” value is 3.53%. On to `O=C1CSc2ccc(C(=O)NCc3ccccn3)cc2N1`, for which the “activity, negative = inhibition” value was -9.69%. `O=C(COc1ccc([N+](=O)[O-])cc1Cl)Nc1ccc2[nH]c(=O)[nH]c2c1`: the “activity, negative = inhibition” value was -0.514%.

As for `O=C(Nc1ccncc1)c1ccc(Cl)c([N+](=O)[O-])c1`, the Potency is 26.9 µM (active). Turning to `Cc1cc(NC(=O)CCC(=O)N(CC(=O)NCC2CCCO2)c2ccccc2C)no1` (stereo not drawn), the “activity, negative = inhibition” value is 2.91%. Take `CCC(C)c1ccc(NC(=O)COC(=O)C2CCCC2)cc1` (stereo not drawn): the “activity, negative = inhibition” value was -1.93%. Same read-out and setting: then `O=C(CCn1nnc2ccccc21)OCC(=O)c1ccc([N+](=O)[O-])cc1`, with -4.04%. Turning to `Cc1ccc2c(c1)N(S(=O)(=O)c1cc(-c3cc(C)no3)ccc1C)CCO2`, the “activity, negative = inhibition” value is -4.63%.

Regarding `CC1CCC(NS(=O)(=O)c2ccc3c(c2)n(C)c(=O)c(=O)n3C)CC1` (stereo not drawn), the “activity, negative = inhibition” value is 1.11%. For `Cc1cccc(CCNS(=O)(=O)c2ccc(S(=O)(=O)NC3CCCC3)cc2)c1`, the “activity, negative = inhibition” value is 0.864%.

As to `O=c1[nH]c(=S)[nH]c2[nH]c(=S)[nH]c12`, the Potency was 16.9 µM (active) and 13.5 µM (active). In the case of `O=C(NC1CCN(Cc2ccccc2)CC1)c1cc(Br)c(Br)[nH]1`, the “activity, negative = inhibition” value is -0.675%. In the case of `Cc1nc2nc(COc3ccccc3)[nH]n2c(=O)c1C`, the “activity, negative = inhibition” value is 3.97%.

In the case of `CN[C@H](C(=O)NC[C@H]1O[C@@H](n2cnc3c(N)ncnc32)[C@H](O)[C@@H]1O)[C@@H](C)OCc1ccccc1`, the “activity, negative = inhibition” value is -2.64%. `CCOC(=O)c1ccccc1NC(=O)CSc1nc2ccccc2c(=O)[nH]1`: the “activity, negative = inhibition” value was 0.653%.

Take `Cc1cccc(N=C2NC(=O)CS2)c1C`: the “activity, negative = inhibition” value was 1.01%. In the case of `O=C(COc1nsnc1N1CCOCC1)Nc1ccccc1Cl`, the “activity, negative = inhibition” value is 2.58%.

For `CN1C(CC(=O)Nc2ccc(Br)cc2)c2ccccc2CC1(C)C` (stereo not drawn), the “activity, negative = inhibition” value was 3.31%. Consider `O=C(CN(CC1CCCO1)C(=O)CNS(=O)(=O)c1ccc(F)cc1)NCc1ccco1` (stereo not drawn), for which the “activity, negative = inhibition” value is -5.87%.

Regarding `O=C(Nc1ccc(Cl)c(Cl)c1)N1CC=C(c2ccccc2)CC1`, the “activity, negative = inhibition” value was -23.1%. In the case of `Cn1nc(C(F)(F)F)cc1-c1ccc(/C=C(\C#N)C(=O)c2cccc(C(F)(F)F)c2)s1`, the “activity, negative = inhibition” value is -2.17%. The same measure, in the same setting: the value for `CC(=O)c1nnn(-c2ccc(Cl)cc2C#N)c1C` was -1.18%.

`O=C(O)CCN=C1CCc2ccccc2N1`: the “activity, negative = inhibition” value was 1.34%. Still for that read-out and setting: then `CC(Oc1cc2oc(=O)c3c(c2cc1Cl)CCCC3)C(=O)NCc1ccncc1` (stereo not drawn), with 0.885%; and `Cc1cc(C(=O)Nc2c(C)nn(Cc3ccccc3)c2C)on1`, with 3.52%.

Values taken from PubChem BioAssay AID485367 (National Center for Advancing Translational Sciences (NCATS), 2010).
